# Tested on: PPARalpha LBD (GAL4 fusion)
# Assay: luciferase reporter transactivation, fold of solvent control; higher = stronger receptor activation
# Settings: HEK293T, exposure time: 24 h
# Description: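 HEK293T cells were transiently transfected with a GAL4-DBD fused to the ligand-binding domain of a human nuclear receptor (PPARα, PPARγ, PPARδ, FXR, LXRα, PXR, RARα or CAR), the GAL4-(UAS)5-TK firefly luciferase reporter and a Renilla luciferase normalisation plasmid. Cells were exposed to compound for 24 h in 0.5% DMSO. Firefly/Renilla luciferase was expressed as fold of the solvent control (=1). Values are the mean of 2-3 biological replicates; receptor agonists were used as positive controls.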
SMILES,luciferase reporter transactivation (concentration: 1 µM),luciferase reporter transactivation (concentration: 2.5 µM),luciferase reporter transactivation (concentration: 5 µM),luciferase reporter transactivation (concentration: 10 µM),luciferase reporter transactivation (concentration: 100 µM),luciferase reporter transactivation (concentration: 25 µM),luciferase reporter transactivation (concentration: 50 µM),luciferase reporter transactivation (concentration: 250 µM),luciferase reporter transactivation (concentration: 500 µM)
NS(=O)(=O)C(F)(F)C(F)(F)C(F)(F)C(F)(F)C(F)(F)C(F)(F)C(F)(F)C(F)(F)F [perfluorooctane sulfonamide],0.788,0.548,0.904,0.796,1.2,–,–,–,–
O=C(O)C(F)(F)C(F)(F)F [perfluoropropanoic acid],1.08,–,1.01,1.07,1.78,1.03,1.12,1.42,1.98

# Reference: the supplement of paper PMC11402862
